# Source: PubChem BioAssay (NCATS)
# Where “and” joins values, the source holds several entries; their conditions need not be identical. Equal entries are not always repeated. Results filed as inconclusive are left out. Where a structure was tested more than once in an assay, its records may differ in their call. Calls of active or inactive are those of the source. Unless noted, calls follow the shape of the dose curve; as a rule, active = well fitted curve in the direction sought with a large enough effect; inconclusive = small, poorly fitted or top-dose-only effect, or another doubt; inactive = no such curve, though single readings can be large; an effect the other way counts as inactive or inconclusive.
# Tests used:
# [1] = AP1 Signaling Pathway (AID 357; active = well fitted curve in either direction with a large enough effect, not every such curve was filed as active; also: % is scaled to controls: 0 for no effect and ±100 for the full control effect); details: ME-180 AP-1-bla reporter, EGF-induced, beta-lactamase ratio, 5 h
# Outline: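 ME-180 cells with beta-lactamase reporter under AP-1 response element, stimulated with EC50 EGF; compounds tested in titration series, 5 h at 37 °C. CCF4 substrate added 2.5 h at room temperature; 460/530 nm emission ratio gave %activity and AC50.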
# [2] = molecular target: Cytochrome P450 1A2 (Homo sapiens) (UniProt P05177); assay: p450-cyp1a2 (AID 410; calls by dose curve; also: potency is read from the fitted curve at half-maximal effect;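 as to activity change, negative = inhibition: -100% = full effect of reference inhibitor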)
# Outline: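 Human CYP1A2 (20nM) demethylated Luciferin-ME at its Km (100uM) in 100mM KPO4. After 10 min compound preincubation, NADPH regeneration ran the reaction 60 min at room temperature. Luciferin was read by luminescence, normalized to 57 uM furafylline.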
# [3] = NFAT Signaling Pathway (AID 444; active = well fitted curve in either direction with a large enough effect, not every such curve was filed as active;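 also: carbachol stimulus at about its EC50 of 1 µM final; % is scaled to controls: 0 for no effect and ±100 for the full control effect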); details: Jurkat NFAT-bla M1, carbachol, beta-lactamase ratio, 5 h
# Outline: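 Jurkat cells carrying an NFAT-driven β-lactamase reporter and co-transfected muscarinic M1 receptor were treated with compound plus carbachol (1 uM final, an EC50 level) for 5 h at 37 °C. CCF4 loading followed for 1 h at RT; 460/530 nm ratio gave %activity.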
# [4] = Stat Signaling Pathway (AID 446; active = well fitted curve in either direction with a large enough effect, not every such curve was filed as active;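 also: ME-180 cervical cancer cells given 40 pM IL-6 alongside compound; SIE-controlled beta-lactamase reporter measured as 460/530 nm FRET emission ratio; % is scaled to controls: 0 for no effect and ±100 for the full control effect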); details: ME-180 SIE beta-lactamase reporter, IL-6 stimulated, 5 h
# Outline: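 ME-180 SIE-bla cells; overnight plating; cpd + IL-6 40 pM, 5 h, 37 C; LiveBLAzer 2.5 h RT; 460/530 nm emission ratio. Normalized to 300 pM IL-6 and 125 nM JAK inhibitor controls.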
# [5] = molecular target: Glucocorticoid receptor (Homo sapiens) (UniProt P04150); assay: GR-GFP Redistribution (AID 450;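 active = compounds whose dose series gives a full or clear partial fitted curve of increased nuclear translocation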; also: potency is read from the fitted curve at half-maximal effect); details: U2OS GR-GFP nuclear translocation, laser cytometry, 2 h
# [6] = molecular target: Mitogen-activated protein kinase 10 (Mus musculus) (UniProt Q61831); assay: JNK3 AlphaScreen Assay (AID 530; active = well fitted curve in either direction with a large enough effect, not every such curve was filed as active;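 also: kinase came from lysate of stimulated human HepG2 cells; signal reports phosphorylation of biotinylated GST-cJun 1-79 at Ser73 with 10 µM ATP; % is scaled to controls: 0 for no effect and ±100 for the full control effect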)
# Outline: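 JNK3 came from HepG2 lysates pre-activated with IL-1beta and TNF-alpha and phosphorylated biotinylated GST-cJun (1-79) at 10 uM ATP, pH 7.6, room temperature. Compounds were titrated. AlphaScreen signal used anti-phospho-cJun (Ser73) antibody.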
# [7] = molecular target: 3',5'-cyclic-AMP phosphodiesterase 4B (Homo sapiens) (UniProt Q07343); assay: qHTS Assay for Inhibitors of PDE-IV (AID 607; active = well fitted activation curve with a large enough effect in the main read-out, with a control signal flat, not every such curve was filed as active; also: % of control where 0% means no effect)
# Outline: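 ACTOne HEK293 cells carry a modified cAMP-gated CNG channel and express endogenous PDE4; plated 1000 cells/well, compounds up to 22.9 uM final. Membrane-potential dye fluorescence (ex 535/em 590) was read; parental cells received 10 uM forskolin + 100 uM RO 20-1724.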
# [8] = molecular target: Guanine nucleotide-binding protein G(i) subunit alpha-1 (Homo sapiens) (UniProt P63096); assay: qHTS Assay for Inhibitors of RGS12 GoLoco Motif Activity (Green Fluorophore) (AID 879);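 also: 0% = labeled peptide with Gαi1 and full inhibition = labeled peptide alone without protein; negative values mean loss of peptide binding seen as reduced polarization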
# Outline: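 Fluorescence polarization assay: 50 nM Gαi1 with 10 nM FITC-labeled RGS12 GoLoco peptide in 10 mM Tris pH 7.5, 150 mM NaCl, 0.1 mM GDP, 0.05% NP40, 10 min at room temperature with compound.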
# [9] = molecular target: Cytochrome P450 2C9 (Homo sapiens) (UniProt P11712); assay: qHTS Assay for Inhibitors and Substrates of Cytochrome P450 2C9 (AID 883); also: potency is read from the fitted curve at half-maximal effect; nearly all actives have a fitted effect of over 60% in size
# Outline: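 CYP2C9 deoxyluciferin hydroxylation, 37C, 60 min with NADPH regeneration; 10nM enzyme, 100uM Luciferin-H (KM). Glo detection reagent stopped reaction; luminescence normalized to sulphaphenazole (57uM) full inhibition.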
# [10] = qHTS Assay for Identification of Small Molecule Agonists for Thrombopoietin (TPO) Signaling Pathway (AID 917); also: % is scaled to controls: 0 for no effect and ±100 for the full control effect
# Outline: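 IL-3-dependent murine pro-B Ba/F3 cells, stably transfected with human TPO receptor and GpIIb-promoter luciferase, are incubated 24 hrs at 37 C with test compound and 26 pM TPO; luciferase signal is read after 10 min at room temperature.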
# [11] = molecular target: Muscarinic acetylcholine receptor M1 (Rattus norvegicus) (UniProt P08482); assay: qHTS Assay for Antagonists of Acetylcholine Muscarinic M1 Receptor: Measurement of IP-One Response (AID 944); also: nearly all actives have a fitted effect of over 75% in size
# Outline: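 CHO cells expressing rat M1 receptor, recovered overnight, were pre-incubated 10 min with compound, then stimulated 30 min with carbachol at EC80 (200 nM) in LiCl-containing buffer, pH 7.4. IP1 accumulation was read by HTRF (620/665 nm).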
# [12] = molecular target: Pyruvate kinase (Leishmania mexicana) (UniProt Q27686); assay: qHTS Validation Assay for Inhibitors of Leishmania Mexicana Pyruvate Kinase (AID 945);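 also: 0% = DMSO only neutral control wells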
# Outline: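 Eight-point qHTS titrations; enzyme 0.2 nM LmPYK (E451W mutant); substrates 0.5 mM PEP, 0.1 mM ADP; 7 mM MgCl2; 1 h room temperature; PKLight luminescence normalized to neutral control.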
# [13] = molecular target: Alpha-galactosidase A (Homo sapiens) (UniProt P06280); assay: Counterscreen for Glucocerebrosidase Inhibitors: qHTS Assay for Human alpha-Galactosidase at pH 4.5 (AID 992); also: 0% is about no effect
# Outline: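 Enzyme at 2 nM final was combined with compound (0.7 nM to 77 uM) and 80 uM 4-methylumbelliferyl alpha-D-galactopyranoside in 50 mM citric acid, 0.005% Tween-20, pH 4.5. After 20 min at room temperature, fluorescence was read (Ex 365/Em 440 nm); AC50 came from Hill fits.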
# [14] = molecular target: alpha-glucosidase (Oryza sativa, rice) (UniProt Q653V4); assay: Counterscreen for Glucocerebrosidase Inhibitors: qHTS Assay for Rice alpha-Glucosidase at pH 5.0 (AID 997);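 also: 0% = full activity with enzyme and -100% = basal without enzyme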
# Outline: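 Rice alpha-glucosidase (4 nM final) with 400 uM 4-methylumbelliferyl-alpha-D-glucopyranoside in citrate buffer pH 5.0, 20 min at room temperature, stopped at pH 10; fluorescence 365/440 nm, compounds 0.7 nM–77 uM, AC50 from Hill fits.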
# [15] = qHTS Assay for Lipid Storage Modulators (AID 1519; calls by dose curve); details: Drosophila S3 cells, BODIPY lipid droplet/cell ratio, laser cytometry, cells loaded with oleic acid
# Outline: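 Cells seeded at 5,000 per well were treated with compounds over a concentration series and loaded with oleic acid (400 uM, as added). Lipid droplet fluorescence (488 nm excitation, 500-530 nm channel) was read by laser-scanning cytometry and normalized to 20 uM Triacsin C.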
# [16] = molecular target: Ubiquitin carboxyl-terminal hydrolase 1 (Homo sapiens) (UniProt O94782); assay: Inhibitors of USP1/UAF1: Pilot qHTS (AID 504865);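 also: rhodamine fluorescence freed from ubiquitin-rhodamine substrate followed over time; top concentration of the series differs between compounds; % is scaled to controls: 0 for no effect and ±100 for the full control effect; nearly all actives have a fitted effect of over 35% in size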
# Outline: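 Enzyme-free wells gave the negative control, while test wells held 1nM USP1/UAF1 preincubated with compound for 15 min at room temperature. Ub-Rho at 150nM final started the reaction, and fluorescence at 480/540 nm was recorded kinetically.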
# [17] = molecular target: DNA dC->dU-editing enzyme APOBEC-3G (Homo sapiens) (UniProt Q9HC16); assay: qHTS for inhibitors of Vif-A3G interactions: Validation (AID 588379); also: 0% is about no effect
# Outline: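 HeLa cells stably expressing Vif and A3G-eYFP, 700 cells/well, incubated overnight at 37 deg C, then exposed to compound overnight at 37 deg C. Inhibition of Vif-mediated degradation read as increased yellow fluorescence (Ex 488/Em 500-530) by laser-scanning cytometry.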
# [18] = test system: Zika virus NS2B-NS3 protease; assay: Primary screen GU AMC qHTS for Zika virus inhibitors (AID 1347154);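 also: 0% = no-inhibitor control and -100% = no-enzyme control; nearly all actives have a fitted effect of over 70% in size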
# Outline: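 Unlinked Zika NS2B hydrophilic domain/NS3 protease domain noncovalent complex (25 nM final) in 10 mM Tris-HCl pH 8.0, 0.01% Tween 20, with AMC peptide substrate. Fluorescence (ex 340, em 450 nm) change over 15 min, room temperature; percent inhibition fitted to 4-parameter Hill equation.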
# [19] = Primary qHTS for small molecule stabilizers of the endoplasmic reticulum resident proteome: Secreted ER Calcium Modulated Protein (SERCaMP) assay (AID 1508630); also: % is scaled to controls: 0 for no effect and ±100 for the full control effect
# Outline: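 GLuc-SERCaMP-expressing SH-SY5Y cells, pretreated 16 h with compound, are challenged with thapsigargin to empty ER calcium stores; after 4 h, coelenterazine is added directly to the medium and luminescence is imaged.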
# Sequence of Glucocorticoid receptor (Homo sapiens) (P04150 whole entry, looked up): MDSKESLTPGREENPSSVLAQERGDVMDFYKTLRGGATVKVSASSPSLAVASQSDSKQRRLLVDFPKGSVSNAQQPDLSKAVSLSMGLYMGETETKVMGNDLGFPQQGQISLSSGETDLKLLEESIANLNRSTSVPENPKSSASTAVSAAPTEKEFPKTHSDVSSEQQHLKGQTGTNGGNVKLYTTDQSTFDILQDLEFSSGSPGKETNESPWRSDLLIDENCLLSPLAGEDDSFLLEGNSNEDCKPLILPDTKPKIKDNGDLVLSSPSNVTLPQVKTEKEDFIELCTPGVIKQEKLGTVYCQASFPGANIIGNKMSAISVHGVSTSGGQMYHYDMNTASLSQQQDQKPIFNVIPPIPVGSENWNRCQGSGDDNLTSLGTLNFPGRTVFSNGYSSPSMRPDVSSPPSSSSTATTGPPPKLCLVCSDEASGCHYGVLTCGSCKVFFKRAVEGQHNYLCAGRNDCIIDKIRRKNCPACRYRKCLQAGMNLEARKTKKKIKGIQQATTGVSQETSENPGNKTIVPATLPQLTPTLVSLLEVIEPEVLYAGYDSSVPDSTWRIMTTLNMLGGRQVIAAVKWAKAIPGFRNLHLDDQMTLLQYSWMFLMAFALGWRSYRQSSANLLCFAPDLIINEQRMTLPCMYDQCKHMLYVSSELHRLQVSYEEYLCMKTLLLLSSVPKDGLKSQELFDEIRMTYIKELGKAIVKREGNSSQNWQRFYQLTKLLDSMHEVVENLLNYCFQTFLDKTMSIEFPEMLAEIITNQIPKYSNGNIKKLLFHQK
# Sequence of Cytochrome P450 1A2 (Homo sapiens) (P05177 whole entry, looked up): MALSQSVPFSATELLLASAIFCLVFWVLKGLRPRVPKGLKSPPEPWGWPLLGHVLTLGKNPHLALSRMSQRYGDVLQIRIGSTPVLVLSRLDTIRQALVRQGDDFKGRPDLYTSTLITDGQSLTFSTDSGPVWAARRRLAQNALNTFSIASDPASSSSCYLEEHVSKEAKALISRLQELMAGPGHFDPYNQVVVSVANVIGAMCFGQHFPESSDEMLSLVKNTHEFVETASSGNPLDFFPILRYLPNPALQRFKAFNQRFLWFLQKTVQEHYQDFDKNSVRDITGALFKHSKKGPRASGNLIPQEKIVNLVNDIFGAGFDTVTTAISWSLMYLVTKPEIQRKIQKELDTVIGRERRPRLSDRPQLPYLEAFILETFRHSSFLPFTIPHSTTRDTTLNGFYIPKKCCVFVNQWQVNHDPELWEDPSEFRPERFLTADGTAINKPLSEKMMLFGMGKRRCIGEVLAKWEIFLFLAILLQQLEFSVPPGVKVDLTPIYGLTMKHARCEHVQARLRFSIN
# Sequence of 3',5'-cyclic-AMP phosphodiesterase 4B (Homo sapiens) (Q07343 whole entry, looked up): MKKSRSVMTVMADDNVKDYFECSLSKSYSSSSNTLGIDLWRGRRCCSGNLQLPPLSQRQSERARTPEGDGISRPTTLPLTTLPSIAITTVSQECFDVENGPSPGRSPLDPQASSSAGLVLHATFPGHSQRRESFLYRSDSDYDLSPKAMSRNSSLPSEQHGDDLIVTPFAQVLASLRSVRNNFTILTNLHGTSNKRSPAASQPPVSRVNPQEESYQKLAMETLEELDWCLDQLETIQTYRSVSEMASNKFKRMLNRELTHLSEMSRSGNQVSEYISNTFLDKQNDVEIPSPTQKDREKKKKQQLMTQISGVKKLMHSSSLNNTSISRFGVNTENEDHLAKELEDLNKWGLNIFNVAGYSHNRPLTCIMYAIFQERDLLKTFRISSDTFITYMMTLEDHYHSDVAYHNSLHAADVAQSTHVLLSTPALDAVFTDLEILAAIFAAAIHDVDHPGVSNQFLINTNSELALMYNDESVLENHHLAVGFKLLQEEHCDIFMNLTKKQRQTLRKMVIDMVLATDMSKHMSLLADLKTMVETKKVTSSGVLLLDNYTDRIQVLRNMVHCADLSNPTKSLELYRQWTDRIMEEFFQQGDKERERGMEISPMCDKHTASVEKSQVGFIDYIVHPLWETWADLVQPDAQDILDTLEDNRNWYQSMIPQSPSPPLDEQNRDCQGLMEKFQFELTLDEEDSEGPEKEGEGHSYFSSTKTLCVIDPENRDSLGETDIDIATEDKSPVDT
# Sequence of Pyruvate kinase (Leishmania mexicana) (Q27686 2-499 E452W): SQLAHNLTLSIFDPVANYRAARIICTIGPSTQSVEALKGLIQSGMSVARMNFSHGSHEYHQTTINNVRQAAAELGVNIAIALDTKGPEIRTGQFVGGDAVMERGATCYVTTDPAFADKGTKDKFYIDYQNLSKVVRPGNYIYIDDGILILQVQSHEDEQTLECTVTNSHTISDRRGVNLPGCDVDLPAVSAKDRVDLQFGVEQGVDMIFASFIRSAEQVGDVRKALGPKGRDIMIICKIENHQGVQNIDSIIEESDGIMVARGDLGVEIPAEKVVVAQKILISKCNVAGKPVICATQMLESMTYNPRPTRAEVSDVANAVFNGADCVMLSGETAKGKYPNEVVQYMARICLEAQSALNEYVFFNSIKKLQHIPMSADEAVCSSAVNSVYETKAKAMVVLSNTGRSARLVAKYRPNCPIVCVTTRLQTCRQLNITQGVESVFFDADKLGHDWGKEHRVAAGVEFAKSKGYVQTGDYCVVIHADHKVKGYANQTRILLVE
# Sequence of Ubiquitin carboxyl-terminal hydrolase 1 (Homo sapiens) (O94782 whole entry, looked up): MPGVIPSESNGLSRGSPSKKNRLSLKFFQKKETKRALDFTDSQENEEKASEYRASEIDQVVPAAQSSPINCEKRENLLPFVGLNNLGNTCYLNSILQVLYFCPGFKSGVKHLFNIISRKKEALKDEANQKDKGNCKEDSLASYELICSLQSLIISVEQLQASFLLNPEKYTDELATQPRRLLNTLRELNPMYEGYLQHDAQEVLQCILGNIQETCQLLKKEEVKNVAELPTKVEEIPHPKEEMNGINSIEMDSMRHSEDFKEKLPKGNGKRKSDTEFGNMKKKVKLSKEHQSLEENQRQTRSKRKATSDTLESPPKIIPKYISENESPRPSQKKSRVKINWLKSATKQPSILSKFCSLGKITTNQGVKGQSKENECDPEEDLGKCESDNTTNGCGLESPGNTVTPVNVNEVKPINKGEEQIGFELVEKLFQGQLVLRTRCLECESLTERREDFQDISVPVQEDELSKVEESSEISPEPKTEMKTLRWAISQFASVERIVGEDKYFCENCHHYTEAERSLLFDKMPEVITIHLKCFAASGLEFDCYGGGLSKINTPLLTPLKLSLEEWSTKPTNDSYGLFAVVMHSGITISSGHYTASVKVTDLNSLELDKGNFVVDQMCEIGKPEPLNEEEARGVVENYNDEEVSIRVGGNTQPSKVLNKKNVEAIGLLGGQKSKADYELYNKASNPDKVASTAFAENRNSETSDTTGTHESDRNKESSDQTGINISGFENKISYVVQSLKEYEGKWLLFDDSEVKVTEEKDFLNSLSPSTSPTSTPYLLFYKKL
# Sequence of DNA dC->dU-editing enzyme APOBEC-3G (Homo sapiens) (Q9HC16 whole entry, looked up): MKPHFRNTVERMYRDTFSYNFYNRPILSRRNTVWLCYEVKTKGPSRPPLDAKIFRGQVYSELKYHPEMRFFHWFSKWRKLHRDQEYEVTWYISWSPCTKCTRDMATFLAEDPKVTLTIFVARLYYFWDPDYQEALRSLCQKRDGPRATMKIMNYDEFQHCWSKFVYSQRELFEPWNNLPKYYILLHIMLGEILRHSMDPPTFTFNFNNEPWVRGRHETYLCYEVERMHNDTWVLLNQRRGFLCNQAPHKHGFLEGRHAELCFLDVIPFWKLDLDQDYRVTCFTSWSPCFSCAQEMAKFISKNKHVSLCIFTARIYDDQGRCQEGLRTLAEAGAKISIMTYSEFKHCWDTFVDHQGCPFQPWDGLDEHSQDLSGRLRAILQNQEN
# Sequence of Muscarinic acetylcholine receptor M1 (Rattus norvegicus) (P08482 whole entry, looked up): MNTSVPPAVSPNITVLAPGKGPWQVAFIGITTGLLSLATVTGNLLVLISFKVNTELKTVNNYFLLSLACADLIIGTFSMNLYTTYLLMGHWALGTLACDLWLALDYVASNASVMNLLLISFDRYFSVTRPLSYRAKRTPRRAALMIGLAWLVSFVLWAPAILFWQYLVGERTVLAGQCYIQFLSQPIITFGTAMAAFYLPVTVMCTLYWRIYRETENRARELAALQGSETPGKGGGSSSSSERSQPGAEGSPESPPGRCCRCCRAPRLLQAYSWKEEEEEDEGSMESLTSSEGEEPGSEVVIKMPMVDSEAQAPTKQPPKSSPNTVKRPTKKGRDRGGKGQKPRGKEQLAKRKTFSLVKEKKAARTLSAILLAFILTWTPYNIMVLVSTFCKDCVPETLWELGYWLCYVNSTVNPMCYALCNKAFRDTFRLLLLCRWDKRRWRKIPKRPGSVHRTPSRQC
# Sequence of Cytochrome P450 2C9 (Homo sapiens) (P11712 whole entry, looked up): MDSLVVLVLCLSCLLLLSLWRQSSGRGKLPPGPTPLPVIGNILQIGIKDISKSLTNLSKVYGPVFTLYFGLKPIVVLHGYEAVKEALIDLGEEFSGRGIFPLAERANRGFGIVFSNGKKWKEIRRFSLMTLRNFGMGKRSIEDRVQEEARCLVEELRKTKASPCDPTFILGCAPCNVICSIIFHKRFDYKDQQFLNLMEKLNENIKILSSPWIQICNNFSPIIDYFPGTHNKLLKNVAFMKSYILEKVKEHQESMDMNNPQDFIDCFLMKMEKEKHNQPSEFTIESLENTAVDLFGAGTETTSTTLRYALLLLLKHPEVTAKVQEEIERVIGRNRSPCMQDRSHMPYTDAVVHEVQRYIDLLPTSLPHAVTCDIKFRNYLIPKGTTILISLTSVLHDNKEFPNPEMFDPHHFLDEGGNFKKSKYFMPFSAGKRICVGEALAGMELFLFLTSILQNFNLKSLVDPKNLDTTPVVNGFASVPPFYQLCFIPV
# Sequence of Guanine nucleotide-binding protein G(i) subunit alpha-1 (Homo sapiens) (P63096 whole entry, looked up): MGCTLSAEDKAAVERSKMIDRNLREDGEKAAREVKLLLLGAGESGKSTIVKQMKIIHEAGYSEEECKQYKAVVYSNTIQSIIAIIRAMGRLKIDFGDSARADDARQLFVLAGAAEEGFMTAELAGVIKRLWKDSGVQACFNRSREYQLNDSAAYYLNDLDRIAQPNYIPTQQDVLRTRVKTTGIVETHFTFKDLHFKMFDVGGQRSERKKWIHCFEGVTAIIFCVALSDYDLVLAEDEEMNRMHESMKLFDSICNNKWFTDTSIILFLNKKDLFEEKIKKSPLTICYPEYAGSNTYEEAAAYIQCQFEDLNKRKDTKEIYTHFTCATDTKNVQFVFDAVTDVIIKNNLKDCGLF
smiles,measurement,setting,value
CC(C)NC[C@@H](O)COc1ccc(CCOCC2CC2)cc1,"activity change, negative = inhibition",[1]; at 17.2 µM (top of the series),-7.61% (inactive)
same,"activity change, negative = inhibition",[1]; at 38 µM (top of the series),1.38% (inactive)
same,Potency,[2],15.8 µM (active) and 12.6 µM (active) and inactive
same,"activity change, negative = inhibition",[3]; at 17.2 µM (top of the series),-13.9% (inactive)
same,"activity change, negative = inhibition",[3]; at 38 µM (top of the series),5.51% (inactive)
same,"activity, negative = inhibition",[4]; at 17.2 µM (top of the series),9.37% (inactive)
same,"activity, negative = inhibition",[4]; at 38 µM (top of the series),21.1% (inactive)
same,Potency,[5],> 46 µM (inactive) and > 20.6 µM (inactive)
same,Potency,[6],inactive
same,Potency,[7],inactive
same,outcome,[8],inactive
same,Potency,[9],0.631 µM (active)
same,Potency,[10],inactive
same,Potency,[11],inactive
same,Potency,[12],inactive
same,outcome,[13],inactive
same,outcome,[14],inactive
same,"activity change, negative = inhibition",[15]; at 25.7 µM (top of the series),-3.72% (inactive)
same,"activity change, negative = inhibition",[15]; at 57.5 µM (top of the series),3.94% (inactive)
same,max response,[15]; measured here: cell count channel max response,2.99% and 8.52%
same,max response,[15]; measured here: lipid channel max response,-0.358% and 14.4%
same,Potency,[16],inactive
same,Potency,[17],inactive
same,Potency,[18],inactive
same,Potency,[19],inactive
